ELG1 repair inh: qHTS screen for small molecules that inhibit ELG1-dependent DNA repair in human embryonic kidney (HEK293T) cells expressing luciferase-tagged ELG1; HEK293T ELG1-luciferase reporter, luminescence, 16 h; DNA damage induced by 5-fluorouridine; Potency, µM (doses to about 46.1 µM), for inactives: at the highest dose activity change, negative = inhibition, usual class: inhibitors; 330,000 compounds, 2.3% hits; AID 504467, 2011; note: % is set by controls: 0 for no effect and ±100 for the full control effect; nearly all actives have a fitted effect of over 55% in size
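Step one: seed 2,000 cells per well. Step two: pin-transfer compound or DMSO alongside 5-fluorouridine. Step three: incubate 16 hr, 37 °C, 5% CO2. Step four: add ONE-Glo, wait 30 min, read luminescence.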
A549 viability: Nrf2 qHTS screen for inhibitors: counterscreen for cytotoxicity. A549 ARE-Fluc cells, CellTiter-Fluor viability, 18-24 h. AID 504648, 2011. Potency, µM (highest dose often 46 µM), for inactives: at the highest dose activity change, negative = cytotoxicity, actives largely listed as inhibitors. 390,000 compounds, 0.16% hits; note: % is set by controls: 0 for no effect and ±100 for the full control effect
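Cytotoxicity counterscreen: CellTiter-Fluor fluorescence was measured in A549 ARE_Fluc cells after 18-24 h of compound exposure in a concentration series. The subsequent BugLite luminescent read reports ARE-luciferase activity.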
Nrf2 inh: Nrf2 qHTS screen for inhibitors; A549 ARE-Fluc reporter, luciferase luminescence, 18-24 h; Potency, µM (series often up to 46 µM), without a hit: at the top dose activity change, negative = inhibition, actives largely listed as inhibitors; 360,000 compounds, 2.1% hits; note: % is set by controls: 0 for no effect and ±100 for the full control effect; nearly all actives have a fitted effect of over 60% in size
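Two sequential reads on A549 ARE_Fluc cells exposed to compound for 18-24 h: a CellTiter-Fluor fluorescence read for viability, then a luciferase luminescence read for Nrf2/ARE activity.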
Nrf2 ARE act: qHTS of Nrf2 Activators; AREc32 ARE-luciferase reporter (MCF7-derived line), luminescence, 24 h; Potency, µM (series often up to 46.1 µM), for inactives: at the highest dose activation, actives largely listed as activators; 410,000 compounds, 0.31% hits; AID 624171, 2012; note: % of control where 0% means no effect; nearly all actives have a fitted effect of over 65% in size
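Luciferase luminescence (Steady-Glo, 30 min at room temperature) served as the read-out of ARE activation in AREc32 cells treated with compounds for 24 hr at 37 deg C.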
Numbers without * were called inactive. A selection: hits, their analogues and other compounds. The true share with any hit is near 3.7%. Calls come from the whole dose curve; as a rule, active = well fitted curve in the direction sought with a large enough effect; inconclusive = small, poorly fitted or top-dose-only effect, or another doubt; inactive = no such curve, though single readings can be large; an effect the other way counts as inactive or inconclusive. Potency is the fitted concentration of half-maximal effect.

For COc1cc(C(=O)Nc2nc(-c3ccc(C)cc3)cs2)ccc1OCC(=O)N1CCOCC1 the results were ELG1 repair inh 21µM*, A549 viability 7%, Nrf2 inh -26% and Nrf2 ARE act 6%.
NC(=S)NN=Cc1nccc2c(C(F)(F)F)cccc12 was read as Nrf2 ARE act -5%.
COc1cccc(-c2nn(-c3ccccc3)cc2C(=O)Nc2nccs2)c1 was read as ELG1 repair inh inconclusive, A549 viability 1%, Nrf2 inh -29% and Nrf2 ARE act -1%.
Screening CCOc1ccc(C(=O)N2CCC(c3nc(-c4ccc(S(=O)(=O)N5CCCC5)cc4)no3)CC2)cc1 returned A549 viability -12%, Nrf2 inh 13µM* and Nrf2 ARE act 0%.
CCOC(=O)c1c(C)n(C)c2ccc(OC)c(NC(=O)CCN3CCC(Cc4ccccc4)CC3)c12 was read as ELG1 repair inh -11%, A549 viability -2%, Nrf2 inh 14% and Nrf2 ARE act 0%.
O=C(c1cc(Br)ccc1O)N(Cc1ccco1)Cc1cccs1 was read as A549 viability 0% and Nrf2 inh 10%.
`O=C(c1ccco1)N1N=C2CCCCCC2C1(O)C(F)(F)F` (configuration not stated) gave ELG1 repair inh 0.33µM*, A549 viability -1%, Nrf2 inh -10% and Nrf2 ARE act 3%.
Screening CCc1sc(-c2cc3cccc(OC)c3oc2=O)nc1-c1ccccc1 returned A549 viability -2% and Nrf2 inh 4%.
`O=C(Nc1cnn(Cc2ccc(F)cc2)c1)c1noc2c1CCCC2` gave ELG1 repair inh 0.41µM*, A549 viability -5%, Nrf2 inh 3% and Nrf2 ARE act 5%.
For COc1cc2nc(CN3CCN(S(=O)(=O)c4c(F)cccc4F)CC3)[nH]c(=O)c2cc1OC the results were ELG1 repair inh 5.8µM*, A549 viability -1%, Nrf2 inh -7% and Nrf2 ARE act -1%.
CC(C)(C)C1CCc2onc(C(=O)Nc3cnn(Cc4ccc(F)cc4)c3)c2C1 (configuration not stated) was read as ELG1 repair inh -5%, A549 viability inconclusive, Nrf2 inh inconclusive and Nrf2 ARE act 0%.
CCc1ccc(NC(=S)N(Cc2ccc(Cl)cc2)Cc2ccc(C(=O)O)cc2)cc1 was read as ELG1 repair inh inconclusive, A549 viability -2%, Nrf2 inh -24% and Nrf2 ARE act 0%.
For CC(=O)N1c2ccc(S(=O)(=O)N3CCCCC3)cc2CC1C(=O)NCc1ccc(N(C)C)cc1 (configuration not stated) the results were ELG1 repair inh 3%, A549 viability -4%, Nrf2 inh 29% and Nrf2 ARE act -1%.
For CCCNC(=O)c1c(N)n(-c2ccc3c(c2)OCO3)c2nc3ccccc3nc12 the results were ELG1 repair inh 14%, A549 viability -10%, Nrf2 inh 1% and Nrf2 ARE act 0%.
For Cn1nc(CC(=O)Nc2ccc(N3CCN(C(=O)OC(C)(C)C)CC3)cc2)c2ccccc2c1=O the results were ELG1 repair inh inconclusive, A549 viability -16%, Nrf2 inh 10µM* and Nrf2 ARE act 0%.
For Cc1cc(Cl)ccc1NC(=O)c1cccc(NC(=O)N2CCSc3ncccc32)c1 the results were A549 viability -1%, Nrf2 inh inconclusive and Nrf2 ARE act 0%.
`CSc1nc2nccc(-c3ccc(-c4ccccc4)cc3)n2n1` gave ELG1 repair inh inconclusive, A549 viability -6%, Nrf2 inh inconclusive and Nrf2 ARE act 0%.
Screening CCOC(=O)c1c(C)oc2ncnc(NCCCN3CCN(c4cc(C)ccc4C)CC3)c12 returned A549 viability inconclusive, Nrf2 inh inconclusive and Nrf2 ARE act -1%.
For O=C(CCc1ccccc1)NC(c1cccs1)c1cc(Cl)c2cccnc2c1O (configuration not stated) the results were ELG1 repair inh inconclusive, A549 viability inconclusive, Nrf2 inh 16µM* and Nrf2 ARE act -1%.
CCOC(=O)N1CCN(S(=O)(=O)c2ccc(C(=O)NNc3nc4cc(C)cc(C)c4s3)cc2)CC1 was read as ELG1 repair inh 1%, A549 viability inconclusive, Nrf2 inh 3.7µM* and Nrf2 ARE act 0%.
For Cc1ccc(-n2cc(CN3CCN(C(=O)c4ncn[nH]4)CC3)c(-c3ccc(F)cc3)n2)cc1 the results were ELG1 repair inh 21µM*, A549 viability 1%, Nrf2 inh 1% and Nrf2 ARE act 1%.
For CC(/C=N/NC(=O)c1n[nH]c2c1CCC2)=C\c1ccccc1 the results were ELG1 repair inh inconclusive, A549 viability inconclusive, Nrf2 inh 28% and Nrf2 ARE act 2%.
For CCCCc1nc(NCC2CCCO2)c(C#N)c2c1COC(C)(C)C2 (configuration not stated) the results were ELG1 repair inh 7.3µM*, A549 viability 1%, Nrf2 inh -6% and Nrf2 ARE act -1%.
`CC1(c2ccccc2)O[C@@H]2C[C@H]3[C@@H]4CCC5=CC(=O)C=C[C@]5(C)[C@@]4(F)[C@@H](O)C[C@]3(C)[C@]2(C(=O)CO)O1` (some centres not stated) gave ELG1 repair inh 0%, A549 viability -5%, Nrf2 inh 0.026µM* and Nrf2 ARE act 3%.
CN(C)CCCOC(=O)COc1ccc(C(C)(C)C)cc1 was read as ELG1 repair inh -6%, A549 viability 4%, Nrf2 inh -1% and Nrf2 ARE act 0%.
For Clc1cccc(CNc2ncnc3c2nc2n3CCCC2)c1 the results were A549 viability 20%, Nrf2 inh -28% and Nrf2 ARE act 0%.
Screening COc1ccc(C(=O)/C=C/C(=O)N(CC(=O)NC2CCCCC2)Cc2ccccc2)c(O)c1 returned ELG1 repair inh inconclusive, A549 viability inconclusive, Nrf2 inh -27% and Nrf2 ARE act 3%.
Screening CC(Cc1cccs1)NC(=O)CCCn1nnnc1CN1CCOCC1 (configuration not stated) returned ELG1 repair inh -13%, A549 viability -3%, Nrf2 inh 6% and Nrf2 ARE act 0%.
Cc1ccc(C(=O)NCCSc2ccc(Cl)cc2)cc1S(=O)(=O)Nc1ccccc1 was read as ELG1 repair inh 21µM*, A549 viability inconclusive, Nrf2 inh 15µM* and Nrf2 ARE act 3%.
Screening O=C1NC2(CCCCC2)C(=O)N1CC(=O)N(Cc1ccccc1)c1ccccc1 returned ELG1 repair inh 2%, A549 viability -11%, Nrf2 inh inconclusive and Nrf2 ARE act 0%.

Bioassay records as filed in PubChem.
